This is an account of results in PubChem BioAssay (NCI).

The nature of test [1]: NCI Yeast Anticancer Drug Screen. Data for the rad50 strain (AID 155).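 Also: 0% = growth of vehicle-only cultures of the same strain.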 The settings on record: S. cerevisiae rad50 strain growth inhibition, hits give high values. In outline:
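Growth of the mutant yeast was measured after compound exposure and referenced to vehicle-treated cultures.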

Test [2] in a line: NCI Yeast Anticancer Drug Screen. Data for the mec2-1 strain (AID 157). The settings on record: S. cerevisiae mec2-1 strain, hits give high values. The gist of the method: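 mec2-1 yeast strain, carrying an alteration in DNA damage repair or cell cycle control, was exposed to compounds; growth inhibition was measured relative to vehicle-treated controls.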
A short description of test [3]: NCI Yeast Anticancer Drug Screen. Data for the sgs1 mgt1 strain (AID 161).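 Also: 0% = growth of cultures given vehicle only.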 The settings on record: S. cerevisiae sgs1 mgt1 strain, hits give high values. The gist of the method: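 Yeast cells carrying a defined DNA-repair defect were exposed to test compounds. Growth inhibition was measured relative to vehicle-treated controls.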
A short description of test [4]: NCI Yeast Anticancer Drug Screen. Data for the cln2 rad14 strain (AID 165).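 Also: 0% = growth equal to vehicle treated cultures.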 The settings on record: S. cerevisiae cln2 rad14 strain, hits give high values. The gist of the method:
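Yeast carrying cln2 and rad14 alterations (cell cycle control and DNA damage repair) were exposed to compounds. Growth inhibition was measured against vehicle-treated controls.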

Test [5] can be described thus: NCI Yeast Anticancer Drug Screen. Data for the bub3 strain (AID 167). The settings on record: S. cerevisiae bub3 mutant strain, hits give high values. In outline: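 Whole-cell yeast assay. The mutant strain was incubated with compounds, and growth inhibition was determined by comparison with vehicle-treated cells.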
The nature of test [6]: NCI Yeast Anticancer Drug Screen. Data for the mlh1 rad18 strain (AID 175). The settings on record: S. cerevisiae mlh1 rad18 strain growth inhibition, hits give high values. In outline:
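Growth inhibition of the yeast strain was measured after compound exposure and expressed relative to vehicle-treated controls. The strain carries defined defects in DNA damage repair.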

Setting [7] is: at 5.0 µM (retest, dose inferred, filed as 0.5).
Where [8] appears, read: at 50.0 µM (retest, dose inferred, filed as 5.0).

About 79,000 compounds went through this panel and 15% of them were active in at least one assay; those are over-represented in the sample as a whole. Unmarked numbers belong to inactive results. Calls of active or inactive are those of the source. Rule as the data show it: active = growth inhibition above about 70%; inactive = the rest.

For the compound `Cc1occc1C(=S)Nc1ccc(Cl)c(C(=O)OCC(F)(F)F)c1`, the growth inhibition is 23% in test [1] (setting [7]); 92% (active) in test [1] (setting [8]); 92.2% (active) in test [1] (at 50.0 µM); 21% in test [2] (setting [7]); 93% (active) in test [2] (setting [8]); 92.8% (active) in test [2] (at 50.0 µM). Also, the growth inhibition in test [3] (setting [7]) is 26%; in test [3] (setting [8]), 96% (active); in test [3] (at 50.0 µM) it was 90.8% (active); in test [4] (setting [7]), 21%; in test [4] (setting [8]) it was 97% (active); in test [4] (at 50.0 µM) it was 88.5% (active). For the same compound, the growth inhibition in test [5] (setting [7]) was 29%; in test [5] (setting [8]) it was 99% (active); in test [5] (at 50.0 µM) it was 91.2% (active); in test [6] (setting [7]) it was 27%; in test [6] (setting [8]), 96% (active); in test [6] (at 50.0 µM) it was 86.8% (active).

As for `C/C=C/C=C\C1OC(O)([C@H](CC)C(=O)NC/C=C/C=C(\C)[C@H](OC)C(C)C2OC(\C=C/C=C/C=C(\C)C(=O)c3c(O)ccn(C)c3=O)[C@H](O)[C@@H]2O)C(O)C(O)C1(C)C` (stereo not given in full), the growth inhibition in test [1] (setting [7]) is -23%; in test [1] (setting [8]), -46%; in test [1] (at 50.0 µM), 35.5%; in test [2] (setting [7]), -26%; in test [2] (setting [8]), -18%; in test [2] (at 50.0 µM) it was 9.5%. The growth inhibition in test [3] (setting [7]) is -13%; in test [3] (setting [8]) it was 34%; in test [3] (at 50.0 µM), 80.5% (active); in test [4] (setting [7]), -14%; in test [4] (setting [8]), 35%; in test [4] (at 50.0 µM) it was 26.9%. Moreover, the growth inhibition in test [5] (setting [7]) is -42%; in test [5] (setting [8]), -26%; in test [5] (at 50.0 µM) it was 26.1%; in test [6] (setting [7]) it was -41%; in test [6] (setting [8]) it was -62%; in test [6] (at 50.0 µM), 17%.

Regarding `COC(=O)c1ccc(OCCC(=O)CCl)cc1`, the growth inhibition was 0% in test [1] (setting [7]); 56% in test [1] (setting [8]); 99.5% (active) in test [1] (at 50.0 µM); 1% in test [2] (setting [7]); 52% in test [2] (setting [8]); 99.8% (active) in test [2] (at 50.0 µM). Also, the growth inhibition in test [3] (setting [7]) was 3%; in test [3] (setting [8]), 55%; in test [3] (at 50.0 µM), 99.7% (active); in test [4] (setting [7]), 4%; in test [4] (setting [8]), 31%; in test [4] (at 50.0 µM), 69.1%. Moreover, the growth inhibition was 11% in test [5] (setting [7]); 67% in test [5] (setting [8]); 99.6% (active) in test [5] (at 50.0 µM); 2% in test [6] (setting [7]); 72% (active) in test [6] (setting [8]); 97.8% (active) in test [6] (at 50.0 µM).

Turning to `Cc1cccc2c1C1c3c(C)cccc3C(O)CC1CC2O` (stereo not given), the growth inhibition in test [1] (setting [7]) was 15%; in test [1] (setting [8]) it was 3%; in test [1] (at 50.0 µM), 36.5%; in test [2] (setting [7]) it was -6%; in test [2] (setting [8]) it was -4%; in test [2] (at 50.0 µM), 23.1%. Besides, the growth inhibition was -2% in test [3] (setting [7]); 45% in test [3] (setting [8]); 42.4% in test [3] (at 50.0 µM); -18% in test [4] (setting [7]); -1% in test [4] (setting [8]); 30.1% in test [4] (at 50.0 µM). The growth inhibition in test [5] (setting [7]) is -10%; in test [5] (setting [8]), 4%; in test [5] (at 50.0 µM) it was 33.5%; in test [6] (setting [7]) it was 1%; in test [6] (setting [8]), 28%; in test [6] (at 50.0 µM), 39.8%.

For `COc1c(C(=O)/C(=N/Nc2ccccc2)C(C)=O)c(O)c(OC)c2occc12`, the growth inhibition is -2% in test [1] (setting [7]); 94% (active) in test [1] (setting [8]); 45.7% in test [1] (at 50.0 µM); -18% in test [2] (setting [7]); 87% (active) in test [2] (setting [8]); 52.5% in test [2] (at 50.0 µM). The growth inhibition in test [3] (setting [7]) is -39%; in test [3] (setting [8]), 82% (active); in test [3] (at 50.0 µM), 73.2% (active); in test [4] (setting [7]), -19%; in test [4] (setting [8]) it was 91% (active); in test [4] (at 50.0 µM) it was 33%. Further, the growth inhibition in test [5] (setting [7]) is -32%; in test [5] (setting [8]), 92% (active); in test [5] (at 50.0 µM), 47.8%; in test [6] (setting [7]) it was 2%; in test [6] (setting [8]) it was 90% (active); in test [6] (at 50.0 µM) it was 68.8%.

Turning to `Oc1cc(CNCc2ccccc2)c(O)c(CNCc2ccccc2)c1`, the growth inhibition in test [1] (setting [7]) was 10%; in test [1] (setting [8]), 10%; in test [1] (at 50.0 µM) it was -4%; in test [2] (setting [7]), 17%; in test [2] (setting [8]), 24%; in test [2] (at 50.0 µM), 31.9%. In addition, the growth inhibition in test [3] (setting [7]) is 5%; in test [3] (setting [8]), 11%; in test [3] (at 50.0 µM), 5.25%; in test [4] (setting [7]), 3%; in test [4] (setting [8]), -13%; in test [4] (at 50.0 µM), 38.2%. The growth inhibition was -1% in test [5] (setting [7]); -4% in test [5] (setting [8]); 1.95% in test [5] (at 50.0 µM); 8% in test [6] (setting [7]); 15% in test [6] (setting [8]); 17% in test [6] (at 50.0 µM).

With `Cc1c[nH]c(C(=O)O)c1-c1ccc2c(-c3ccccc3)nc3ccccc3n12`, the growth inhibition in test [1] (setting [7]) is 14%; in test [1] (setting [8]), 96% (active); in test [1] (at 50.0 µM), 82.8% (active); in test [2] (setting [7]), 11%; in test [2] (setting [8]) it was 99% (active); in test [2] (at 50.0 µM), 91% (active). Moreover, the growth inhibition in test [3] (setting [7]) is 10%; in test [3] (setting [8]), 99% (active); in test [3] (at 50.0 µM), 89.4% (active); in test [4] (setting [7]) it was 8%; in test [4] (setting [8]) it was 99% (active); in test [4] (at 50.0 µM), 89% (active). For the same compound, the growth inhibition in test [5] (setting [7]) is 13%; in test [5] (setting [8]) it was 99% (active); in test [5] (at 50.0 µM), 85.9% (active); in test [6] (setting [7]), 12%; in test [6] (setting [8]) it was 95% (active); in test [6] (at 50.0 µM) it was 91.8% (active).

Regarding `CC(C)(C)c1ccc(O)c(O)c1`, the growth inhibition in test [1] (setting [7]) is 2%; in test [1] (setting [8]), 56%; in test [1] (at 50.0 µM) it was 63.4%; in test [2] (setting [7]), 10%; in test [2] (setting [8]) it was 51%; in test [2] (at 50.0 µM), 61.6%. Also, the growth inhibition is 11% in test [3] (setting [7]); 54% in test [3] (setting [8]); 79.8% (active) in test [3] (at 50.0 µM); -1% in test [4] (setting [7]); 16% in test [4] (setting [8]); -8.95% in test [4] (at 50.0 µM). Further, the growth inhibition was -3% in test [5] (setting [7]); 23% in test [5] (setting [8]); 37.6% in test [5] (at 50.0 µM); 10% in test [6] (setting [7]); 75% (active) in test [6] (setting [8]); 81.2% (active) in test [6] (at 50.0 µM).

As to `Nn1c2ccccc2c2ccccc21`, the growth inhibition in test [1] (setting [7]) is -106%; in test [1] (setting [8]), -52%; in test [1] (at 50.0 µM), 35%; in test [2] (setting [7]) it was -44%; in test [2] (setting [8]) it was -53%; in test [2] (at 50.0 µM), 11.8%. In addition, the growth inhibition was -32% in test [3] (setting [7]); -25% in test [3] (setting [8]); 8.1% in test [3] (at 50.0 µM); -54% in test [4] (setting [7]); -77% in test [4] (setting [8]); 12% in test [4] (at 50.0 µM). The growth inhibition in test [5] (setting [7]) is -72%; in test [5] (setting [8]), -80%; in test [5] (at 50.0 µM), -6%; in test [6] (setting [7]) it was -78%; in test [6] (setting [8]), 6%; in test [6] (at 50.0 µM), 75.1% (active).

With `CCCCCCCCCCCCCCC[N+]1(CC)CCCCC1`, the growth inhibition in test [1] (setting [7]) was 99% (active); in test [1] (setting [8]), 99% (active); in test [1] (at 50.0 µM), 90.3% (active); in test [2] (setting [7]) it was 97% (active); in test [2] (setting [8]), 99% (active); in test [2] (at 50.0 µM) it was 90.8% (active). For the same compound, the growth inhibition in test [3] (setting [7]) is 99% (active); in test [3] (setting [8]), 99% (active); in test [3] (at 50.0 µM), 91.7% (active); in test [4] (setting [7]) it was 99% (active); in test [4] (setting [8]), 99% (active); in test [4] (at 50.0 µM), 90% (active). The growth inhibition in test [5] (setting [7]) is 98% (active); in test [5] (setting [8]) it was 99% (active); in test [5] (at 50.0 µM) it was 90.5% (active); in test [6] (setting [7]), 98% (active); in test [6] (setting [8]) it was 99% (active); in test [6] (at 50.0 µM), 89.2% (active).
